From PubChem
ssDAF12 agonist: activates DAF-12 receptor from parasite S. stercoralis; HEK293 ssDAF-12/GRIP1 lit1-tk-luc reporter, luminescence; % of 3 µM dafachronic acid response; activation, % at 6.8 µM; 370,000 tested, 1% active;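 active = activation above the mean over all tested compounds plus 3 SD, cut at about 0.9% in these data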;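 also: 0% = DMSO-only wells and 100% = 3 µM delta7-dafachronic acid wells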
DAX1 inh-1: inhibitors of DAX1 repression of SF-1 activated StAR promoter | 370,000 tested, 1.1% active | HEK293T StAR-luciferase reporter, SF-1/DAX-1 repression relief | inhibition, % at 6.8 µM;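 active = inhibition above the mean over all tested compounds plus 3 SD, cut at about 3.6% in these data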;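 also: 0% = DAX-1 cells with DMSO and 100% = cells lacking DAX-1 with DMSO; higher inhibition means more luminescence from relief of DAX-1 repression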
DAX1 inh-2: inhibitors of human orphan nuclear receptor DAX1 (NR0B1) | 340,000 tested, 0.99% active | HEK293 Gal4-DAX1 luciferase reporter, luminescence | inhibition, % at 6.75 µM;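 active = inhibition above the mean over all tested compounds plus 3 SD, cut at about 4.2% in these data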;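 also: 0% = DAX1-transfected cells with DMSO and 100% = empty-vector control cells with DMSO; inhibition shows as a rise in luminescence from relieved DAX1 repression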
Target sequence (P51843 207-470 limits assumed): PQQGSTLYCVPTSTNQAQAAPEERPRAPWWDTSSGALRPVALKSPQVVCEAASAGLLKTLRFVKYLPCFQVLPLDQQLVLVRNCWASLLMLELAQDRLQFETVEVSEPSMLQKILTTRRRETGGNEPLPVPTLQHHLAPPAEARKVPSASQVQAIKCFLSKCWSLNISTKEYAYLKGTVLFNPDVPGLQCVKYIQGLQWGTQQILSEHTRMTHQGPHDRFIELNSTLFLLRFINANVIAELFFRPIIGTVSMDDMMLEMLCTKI
hgDAF12 agonist: activates the H. glycines DAF-12 receptor ligand-binding domain. HEK293 GAL4-hgDAF12 UAS-luciferase reporter, agonist luminescence; normalized to butyrate control. activation, % at 6.8 µM. 370,000 tested, 1.8% active;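 active = activation above a cutoff set at the mean of all screened compounds plus 3 SD, cut at about 10% in these data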;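 also: 0% = DMSO wells and 100% = sodium butyrate wells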
hcDAF12 agonist: activators of H. contortus DAF-12 nuclear receptor | HEK293 hcDAF-12 lit1-tk-luc reporter, luminescence; 0% DMSO, 100% Δ7-dafachronic acid | 370,000 tested, 1.4% active | AID 652067 | activation, % at 6.8 µM;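 active = activation above the mean of all tested compounds plus 3 SD, cut at about 5.5% in these data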;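 also: 100% = response to 3 µM Δ7-dafachronic acid high control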
Active calls of the source: *. Rows were chosen to be rich in hits. Some 4.1% of all compounds tested hit in one or more screens of this group.

O=C(Nc1nc2ccc(F)cc2s1)c1ccc(N2CCCC2=O)cc1 was read as ssDAF12 agonist -1, DAX1 inh-1 4.2*, DAX1 inh-2 1, hgDAF12 agonist 4 and hcDAF12 agonist 0.
Nc1nnc(SCC(=O)c2ccc3ccccc3c2)s1 was read as ssDAF12 agonist 1.1*, DAX1 inh-1 3, DAX1 inh-2 1, hgDAF12 agonist 10 and hcDAF12 agonist 3.
For Cc1ccc(N(C)C(=O)CCNC(=O)Cn2cnc3ccccc3c2=O)cc1C the results were ssDAF12 agonist -1, DAX1 inh-1 0, DAX1 inh-2 -1, hgDAF12 agonist -1 and hcDAF12 agonist -1.
For CCOc1ccc2nc(NC(=S)NCc3ccccc3)sc2c1 the results were ssDAF12 agonist -1, DAX1 inh-1 0, DAX1 inh-2 0, hgDAF12 agonist 0 and hcDAF12 agonist 0.
C[C@@H]1C=CCCO[C@]12C(=O)N(Cc1ccc(Br)cc1)c1ccccc12 was read as ssDAF12 agonist -1, DAX1 inh-1 0, hgDAF12 agonist -3 and hcDAF12 agonist -2.
For CCOC(=O)c1ccc(C#Cc2ccc3c(c2)C(C)(C)CCS3)nc1 the results were ssDAF12 agonist -2, DAX1 inh-1 1, hgDAF12 agonist -1 and hcDAF12 agonist -1.
`COc1ccccc1CCn1cnc(-c2ccc(OC)c(OC)c2)c1CC(C)C` gave ssDAF12 agonist -2, DAX1 inh-1 -4, hgDAF12 agonist -7 and hcDAF12 agonist -5.
CC(C)CNC(=O)OCc1cn(Cc2ccc(F)c(F)c2)nn1 was read as ssDAF12 agonist 0, DAX1 inh-1 1, hgDAF12 agonist 0 and hcDAF12 agonist -1.
For COc1ccc(C(=O)c2[nH]c(N)c(C(=O)NCCc3c[nH]c4ccccc34)c2-c2ccc(Cl)cc2)cc1 the results were ssDAF12 agonist 1.9*, DAX1 inh-1 2, hgDAF12 agonist 0 and hcDAF12 agonist 3.
Screening c1ccc2c(c1)Cn1c-2nc2ccccc21 returned ssDAF12 agonist 0, DAX1 inh-1 3, DAX1 inh-2 1, hgDAF12 agonist 13* and hcDAF12 agonist 6.0*.
Screening COC(=O)C1CN(Cc2ccc(OC)cc2)CCS(=O)(=O)N1Cc1cn(Cc2ccc(C)cc2)nn1 (stereo unspecified) returned ssDAF12 agonist -1, DAX1 inh-1 -1, hgDAF12 agonist 1 and hcDAF12 agonist -1.
Screening Cc1ccc(-c2nc(N=Nc3ccc(O)cc3)n[nH]2)cc1 returned ssDAF12 agonist -2, DAX1 inh-1 3, DAX1 inh-2 -1, hgDAF12 agonist 11* and hcDAF12 agonist 0.
c1ccc(Nc2nc(-c3ccncc3)cs2)cc1 was read as ssDAF12 agonist -1, DAX1 inh-1 1, DAX1 inh-2 0, hgDAF12 agonist 11* and hcDAF12 agonist 3.
For CCOC(=O)c1ccc(NC(=O)CSc2nc(N3CCOCC3)nc(N3CCOCC3)n2)cc1 the results were ssDAF12 agonist 0, DAX1 inh-1 -1, DAX1 inh-2 0, hgDAF12 agonist 1 and hcDAF12 agonist -1.
`Clc1ccc(-c2nc(-c3ccccn3)no2)cc1Cl` gave ssDAF12 agonist 0, DAX1 inh-1 3.6*, DAX1 inh-2 2, hgDAF12 agonist 12* and hcDAF12 agonist 4.
For Cc1cn(-c2cc(NC(=O)c3ccc(C)c(Nc4nccc(-c5cccnc5)n4)c3)cc(C(F)(F)F)c2)cn1 the results were ssDAF12 agonist -1, DAX1 inh-1 -1, hgDAF12 agonist 1 and hcDAF12 agonist -3.
Screening Cc1cccc2c1-c1sc(C(=O)Nc3cccnc3)cc1CO2 returned ssDAF12 agonist 0, DAX1 inh-1 -1, DAX1 inh-2 0, hgDAF12 agonist 3 and hcDAF12 agonist 2.
COC(=O)C[C@@H]1CC[C@H]2[C@@H](COc3ccc(NC(=O)Nc4ccccc4C)cc3C(=O)N2C)O1 was read as ssDAF12 agonist -1, DAX1 inh-1 0, hgDAF12 agonist -1 and hcDAF12 agonist 0.
For O=c1c(-c2ccco2)nc2ccccc2n1C(CCc1ccccc1)c1nc2ccccc2[nH]1 (stereo unspecified) the results were ssDAF12 agonist -1, DAX1 inh-1 0, hgDAF12 agonist 6 and hcDAF12 agonist -1.
C[C@@H]1CN([C@H](C)CO)C(=O)CCCn2nncc2CO[C@@H]1CN(C)C(=O)Nc1ccccc1 was read as ssDAF12 agonist -1, DAX1 inh-1 0, hgDAF12 agonist 1 and hcDAF12 agonist -1.
`Cc1cc(Br)c2nc(-c3ccc(F)cc3)c(Cc3cccc(Cl)c3)n2c1` gave ssDAF12 agonist 1.3*, DAX1 inh-1 0, hgDAF12 agonist 2 and hcDAF12 agonist 3.
For O=C(N/N=C1\CC(c2ccccc2)Oc2ccccc21)c1ccccn1 (stereo unspecified) the results were ssDAF12 agonist -1, DAX1 inh-1 3.8*, DAX1 inh-2 0, hgDAF12 agonist 1 and hcDAF12 agonist 4.
Screening Cc1ccc(NC(=O)c2csc(-c3ccccc3)c2C)cc1 returned ssDAF12 agonist -1, DAX1 inh-1 4.3*, DAX1 inh-2 0, hgDAF12 agonist 6 and hcDAF12 agonist 3.
For CN1OC[C@@H]2CN(C(=O)c3ccc([N+](=O)[O-])cc3)[C@H](c3ccccc3Br)C[C@@H]21 the results were ssDAF12 agonist -1, DAX1 inh-1 0, hgDAF12 agonist 0 and hcDAF12 agonist 0.
`Cc1nn(-c2cccc(Cl)c2)c(Cl)c1/C=N/NC(=O)c1cccs1` gave ssDAF12 agonist 0, DAX1 inh-1 1, DAX1 inh-2 4.7*, hgDAF12 agonist 11* and hcDAF12 agonist 2.
CCS(=O)(=O)N1CCc2nc(-c3ccccc3)sc2C1 was read as ssDAF12 agonist 0, DAX1 inh-1 2, DAX1 inh-2 4.9*, hgDAF12 agonist 12* and hcDAF12 agonist 3.
Screening O=C(c1cccc(Br)c1)c1coc2ccc(O)cc12 returned ssDAF12 agonist 0, DAX1 inh-1 1, DAX1 inh-2 1, hgDAF12 agonist 13* and hcDAF12 agonist 4.
Screening O=C(C(=O)N1CCC(CNS(=O)(=O)c2ccccc2)CC1)c1cc2ccccc2o1 returned ssDAF12 agonist -2, DAX1 inh-1 0, hgDAF12 agonist -2 and hcDAF12 agonist -1.
Screening COc1ccc(NC(=O)C(=O)NCCCO)cc1Cl returned ssDAF12 agonist -1, DAX1 inh-1 1, DAX1 inh-2 4.5*, hgDAF12 agonist 4 and hcDAF12 agonist 1.
`Cc1cc(C)nc(N2CCN(C(=O)CSc3nc4ccccc4nc3N3CC(C)OC(C)C3)CC2)n1` (stereo unspecified) gave ssDAF12 agonist 0, DAX1 inh-1 -1, hgDAF12 agonist 3 and hcDAF12 agonist -3.
